Source: PubChem BioAssay (Tox21)
“And” between values parts separate entries of the source, which are not always exact repeats. Equal entries are not always repeated. Inconclusive results are not listed. The source holds several records for some structures; these can differ, active in one and inactive in another. The source made the active and inactive calls. Unless noted, the call rests on the fitted dose curve; in most records, active means well fitted curve in the direction sought with a large enough effect in the repeat runs; inconclusive means weak or mixed curves; inactive means no such curve, though single readings can be large; an effect the other way counts as inactive or inconclusive.

Assays:
[1] = qHTS assay to identify small molecule agonists of the TGF-beta/Smad signaling pathway - cell viability counter screen (AID 1346829); further: top concentration of the series differs between compounds; nearly all actives have a fitted effect of over 45% in size
Method in brief: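 CellTiter-Glo luminescence readout; SBE-bla HEK 293T cells, overnight plating, compound 5 hr at 37 C/5% CO2, then bla substrate 2 hr RT, then CellTiter-Glo 30 min RT.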

[2] = qHTS assay to identify small molecule agonists of the TGF-beta/Smad signaling pathway (AID 1346859; active means well fitted activation curve with a large enough effect in the signal ratio in the repeat runs, not every such curve was filed as active; the % refers to the signal ratio; further: series mostly up to about 77 µM)
Method in brief: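 SBE-bla HEK 293T, 4,000 cells/well, plated o/n; cpd in DMSO, 5 hr, 37 C/5% CO2; B/G FRET substrate 2 hr RT; ex 405, em 460/530 nm.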

[3] = biological target: Thyrotropin-releasing hormone receptor (Homo sapiens) (UniProt P34981); test: qHTS assay to identify small molecule antagonists of the thyrotropin-releasing hormone receptor (TRHR) signaling pathway (AID 1346877; active means well fitted inhibition curve with a large enough effect in the repeat runs, not every such curve was filed as active; further: potency means the concentration at half of the fitted maximal effect; on activity, negative = inhibition: series mostly up to about 51 µM)
Method in brief: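 In this cell-based calcium flux format, HEK293 cells expressing TRHR received test compound for 5 min before the agonist TRH (1 nM final). Dye loading lasted 2 h at 37 °C.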

[4] = biological target: Thyrotropin-releasing hormone receptor (Homo sapiens) (UniProt P34981); test: qHTS assay to identify small molecule agonists of the thyrotropin-releasing hormone receptor (TRHR) signaling pathway (AID 1346891; calls by dose curve; further: series mostly up to about 58 µM)
Method in brief: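 Intracellular calcium rise, read as fluorescence every second for 3 min, served as the agonist signal in dye-loaded HEK293 cells expressing TRHR; each compound ran at 15 concentrations in triplicate.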

[5] = Human pregnane X receptor (PXR) small molecule agonists, qHTS cell viability counter screen (AID 1346977); further: nearly all actives have a fitted effect of over 50% in size; further: potency means the concentration at half of the fitted maximal effect
Method in brief: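 PXR-Luc HepG2, 2,000 cells/well, 5% charcoal-stripped FBS; 5hr settle; cpd 24hr, 37C/5% CO2; CellTiter-Fluor at 23hr, read 1hr later (fluorescence).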

[6] = Caspase-3/7 induction in HepG2 cells by small molecules, qHTS assay (AID 1346978); further: nearly all actives have a fitted effect of over 15% in size; further: potency means the concentration at half of the fitted maximal effect
Method in brief: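 Wild-type HepG2 cells, 2,000/well, settled 5 hr at 37 C and 5% CO2, then compound-treated for 17 hr; caspase-3/7 activity read by luminescent Caspase-Glo 3/7 after 30 min at room temperature.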

[7] = Caspase-3/7 induction in CHO-K1 cells by small molecules, qHTS cell viability counter screen (AID 1346979); further: nearly all actives have a fitted effect of over 35% in size; further: potency means the concentration at half of the fitted maximal effect
Method in brief: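 Cells (CHO-K1, wild type) are plated at 1,500 per well and incubated 5hr. Test compounds in DMSO are then pinned in, followed by 16hr at 37C and 5% CO2. Viability is read by CellTiter-Fluor fluorescence after 1hr.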

[8] = Caspase-3/7 induction in CHO-K1 cells by small molecules, qHTS assay (AID 1346980); further: nearly all actives have a fitted effect of over 15% in size
Method in brief: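 Wild-type CHO-K1 cells exposed to compounds for 17hr at 37 C, 5% CO2. Caspase-3/7 activity then measured by Caspase-Glo 3/7 luminescence after 30min at room temperature.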

[9] = Caspase-3/7 induction in HepG2 cells by small molecules, qHTS cell viability counter screen (AID 1346981); further: nearly all actives have a fitted effect of over 30% in size; further: potency means the concentration at half of the fitted maximal effect; on activity change, negative = cytotoxicity: series mostly up to about 92 µM
Method in brief: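 Counter screen for cytotoxicity: HepG2 exposed 16 hr to compounds, then CellTiter-Fluor viability signal (fluorescence, 1 hr reagent incubation).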

[10] = biological target: Nuclear receptor subfamily 1 group I member 2 (Homo sapiens) (UniProt O75469); test: Human pregnane X receptor (PXR) small molecule agonists, qHTS assay (AID 1346982); further: nearly all actives have a fitted effect of over 35% in size; further: potency means the concentration at half of the fitted maximal effect
Method in brief: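 Luminescence (ONE-Glo, 30 min RT) after 24 hr compound exposure of PXR-Luc HepG2 cells; cells rested 5 hr post-plating in 5% charcoal-stripped FBS medium.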
On the % scale 0 is the no-effect control and ±100 the full control effect.

Chain of Nuclear receptor subfamily 1 group I member 2 (Homo sapiens) (O75469 whole entry, looked up): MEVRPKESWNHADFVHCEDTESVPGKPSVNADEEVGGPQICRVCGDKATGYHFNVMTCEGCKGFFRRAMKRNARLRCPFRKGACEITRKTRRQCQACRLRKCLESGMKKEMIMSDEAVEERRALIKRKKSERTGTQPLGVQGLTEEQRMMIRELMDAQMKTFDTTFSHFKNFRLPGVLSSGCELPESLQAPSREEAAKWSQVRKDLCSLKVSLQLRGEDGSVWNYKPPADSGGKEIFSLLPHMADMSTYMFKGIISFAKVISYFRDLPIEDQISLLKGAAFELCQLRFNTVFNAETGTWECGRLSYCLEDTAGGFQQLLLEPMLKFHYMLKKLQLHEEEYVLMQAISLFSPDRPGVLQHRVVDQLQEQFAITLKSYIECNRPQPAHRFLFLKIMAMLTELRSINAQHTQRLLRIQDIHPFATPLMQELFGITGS
Chain of Thyrotropin-releasing hormone receptor (Homo sapiens) (P34981 whole entry, looked up): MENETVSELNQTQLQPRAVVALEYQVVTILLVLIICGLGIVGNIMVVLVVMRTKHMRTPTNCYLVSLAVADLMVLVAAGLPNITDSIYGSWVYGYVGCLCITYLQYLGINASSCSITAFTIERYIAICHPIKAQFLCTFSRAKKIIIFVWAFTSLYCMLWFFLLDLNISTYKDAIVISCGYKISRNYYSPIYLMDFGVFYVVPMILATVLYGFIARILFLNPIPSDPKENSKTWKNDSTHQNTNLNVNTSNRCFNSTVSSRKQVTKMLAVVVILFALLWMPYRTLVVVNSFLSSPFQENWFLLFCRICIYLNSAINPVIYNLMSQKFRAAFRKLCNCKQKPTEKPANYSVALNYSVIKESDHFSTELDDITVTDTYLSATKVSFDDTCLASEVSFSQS

CCCC(C)=O
inactive: Potency [1] | outcome [2] | Potency [3] | outcome [4] | Potency [5] | Potency [6] | Potency [7] | outcome [8] | Potency [9] | Potency [10]

O=C(O)c1cc(O)c(O)c(O)c1
inactive: Potency [1] | outcome [2] | Potency [3] | outcome [4] | Potency [6] | outcome [8] | Potency [10]
49 µM (active) and inactive: Potency [5]
active: Potency [7] 30.9 µM | Potency [9] 43.7 µM

Cc1cccnc1
inactive: Potency [1] | outcome [2] | Potency [3] | outcome [4] | Potency [5] | Potency [6] | Potency [7] | outcome [8] | Potency [9] | Potency [10]

c1ccc2c(c1)ccc1ccccc12
inactive: Potency [1] | outcome [2] | Potency [3] | outcome [4] | Potency [5] | Potency [6] | Potency [7] | outcome [8] | Potency [9] | Potency [10]

CCCCC(CC)COC(=O)CCCCC(=O)OCC(CC)CCCC (stereo not drawn)
inactive: Potency [1] | outcome [2] | Potency [3] | outcome [4] | Potency [5] | Potency [6] | Potency [7] | outcome [8] | Potency [9] | Potency [10]

CC[C@H](C)C(=O)O[C@H]1C[C@@H](C)C=C2C=C[C@H](C)[C@H](CC[C@@H]3C[C@@H](O)CC(=O)O3)[C@H]21
active: Potency [7] 69.6 µM
inactive: Potency [1] | outcome [2] | outcome [4] | Potency [5] | outcome [8]
24.7 µM (active) and inactive: Potency [10]
69.6 µM (active) and inactive: Potency [9]
38.5 µM (active) and inactive: Potency [3]
55.2 µM (active) and inactive: Potency [6]

OCCOCCN1CCN(C2=Nc3ccccc3Sc3ccccc32)CC1
inactive: Potency [1] | outcome [2] | Potency [3] | outcome [4] | Potency [5] | Potency [6] | Potency [7] | outcome [8] | Potency [9]

CCCCCOC(C)=O
inactive: Potency [1] | outcome [2] | Potency [3] | outcome [4] | Potency [5] | Potency [6] | Potency [7] | outcome [8] | Potency [9] | Potency [10]

CCN(CC)CCCC(C)Nc1ccnc2cc(Cl)ccc12 (stereo not drawn)
active: Potency [5] 13 µM
inactive: activity change, negative = cytotoxicity [1] -0.0742% [at 6.97 µM] and -3.92% [at 15.8 µM] | activation [2] 1.95% [at 6.97 µM] and -1.03% [at 15.8 µM] | activity, negative = inhibition [3] 0.384% [at 4.65 µM] and -4.99% [at 10.5 µM] | activation [4] 0.225% [at 5.23 µM] and -0.0196% [at 11.8 µM] | activity change, negative = cytotoxicity [5] -20.8% [at 8.39 µM] | caspase activation [6] 1.19% [at 8.39 µM] and -0.361% [at 19 µM] | activity change, negative = cytotoxicity [7] -0.939% [at 8.39 µM] and -3.64% [at 19 µM] | caspase-3/7 activation [8] 0.759% [at 8.39 µM] and -0.715% [at 19 µM] | activity change, negative = cytotoxicity [9] -14.1% [at 8.39 µM] and -16.1% [at 19 µM] | activation [10] 3.19% [at 8.39 µM] and -3.77% [at 19 µM]

Oc1cccc2ccccc12
inactive: Potency [1] | outcome [2] | Potency [3] | outcome [4] | Potency [5] | Potency [6] | Potency [7] | outcome [8] | Potency [9]

COc1ccc(Nc2ccccc2)c(C)c1
inactive and 54.5 µM (active): Potency [10]
inactive: Potency [1] | outcome [2] | Potency [3] | outcome [4] | Potency [5] | Potency [6] | Potency [7] | outcome [8] | Potency [9]

Nc1ccccc1[N+](=O)[O-]
inactive: Potency [1] | outcome [2] | Potency [3] | outcome [4] | Potency [5] | Potency [6] | Potency [7] | outcome [8] | Potency [9] | Potency [10]

CC1CCC2CC1C2(C)C (stereo not drawn)
inactive: Potency [1] | outcome [2] | Potency [3] | outcome [4] | Potency [5] | Potency [6] | Potency [7] | outcome [8] | Potency [9] | Potency [10]

CCC(O)OCCCOC (stereo not drawn)
inactive: Potency [1] | outcome [2] | Potency [3] | outcome [4] | Potency [6] | outcome [8] | Potency [9]
22.4 µM (active) and inactive: Potency [5]
11.1 µM (active) and inactive: Potency [10]
5.59 µM (active) and inactive: Potency [7]

COCCCOc1ccnc(CS(=O)c2nc3ccccc3[nH]2)c1C (stereo not drawn)
60.9 µM (active) and inactive: Potency [7]
inactive: Potency [1] | outcome [2] | Potency [3] | outcome [4] | Potency [5] | Potency [6] | outcome [8] | Potency [9]

CCCCCC1=CCCC1=O
62.4 µM (active) and inactive: Potency [10]
inactive: Potency [1] | outcome [2] | Potency [3] | outcome [4] | Potency [5] | Potency [6] | Potency [7] | outcome [8] | Potency [9]

C/C=C1/CC2C=CC1C2 (stereo not drawn)
inactive and 54.5 µM (active): Potency [10]
inactive: Potency [1] | outcome [2] | Potency [3] | outcome [4] | Potency [5] | Potency [6] | Potency [7] | outcome [8] | Potency [9]

O=C(O)c1ccc2c(c1)C(=O)OC2=O
inactive: Potency [1] | outcome [2] | Potency [3] | outcome [4] | Potency [5] | Potency [6] | Potency [7] | outcome [8] | Potency [9] | Potency [10]

CCCCC(CC)COC(=O)C(C#N)=C(c1ccccc1)c1ccccc1 (stereo not drawn)
inactive: Potency [1] | outcome [2] | Potency [3] | outcome [4] | Potency [5] | Potency [6] | outcome [8] | Potency [9]
active: Potency [7] 48.6 µM and 18.8 µM | Potency [10] 13.7 µM and 10.6 µM

FC(F)(F)c1ccc(Cl)c(Cl)c1
inactive: Potency [1] | outcome [2] | Potency [3] | outcome [4] | Potency [5] | Potency [6] | Potency [7] | outcome [8] | Potency [9] | Potency [10]

CC1CCC(C(C)C)C(O)C1 (stereo not drawn)
inactive: Potency [1] | outcome [2] | Potency [3] | outcome [4] | Potency [5] | Potency [6] | Potency [7] | outcome [8] | Potency [9] | Potency [10]

CC(=O)Nc1ccccc1
inactive: Potency [1] | outcome [2] | Potency [3] | outcome [4] | Potency [5] | Potency [6] | Potency [7] | outcome [8] | Potency [9] | Potency [10]
